Source: PubChem BioAssay
CYP2C9 activ: increases human cytochrome P450 2C9 activity. recombinant CYP2C9, luciferin-H conversion, luminescence; stronger effect = higher value; factor 1 = untreated enzyme, 0 = blocked. activation factor at 5 µM. 96,000 tested, 1.4% active;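 active = activation factor of 2 or more for CYP2C9 at a 5 µM dose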;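 note: 0 = sulfaphenazole-blocked wells and 1 = vehicle-only wells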
Target sequence (P11712 whole entry, looked up): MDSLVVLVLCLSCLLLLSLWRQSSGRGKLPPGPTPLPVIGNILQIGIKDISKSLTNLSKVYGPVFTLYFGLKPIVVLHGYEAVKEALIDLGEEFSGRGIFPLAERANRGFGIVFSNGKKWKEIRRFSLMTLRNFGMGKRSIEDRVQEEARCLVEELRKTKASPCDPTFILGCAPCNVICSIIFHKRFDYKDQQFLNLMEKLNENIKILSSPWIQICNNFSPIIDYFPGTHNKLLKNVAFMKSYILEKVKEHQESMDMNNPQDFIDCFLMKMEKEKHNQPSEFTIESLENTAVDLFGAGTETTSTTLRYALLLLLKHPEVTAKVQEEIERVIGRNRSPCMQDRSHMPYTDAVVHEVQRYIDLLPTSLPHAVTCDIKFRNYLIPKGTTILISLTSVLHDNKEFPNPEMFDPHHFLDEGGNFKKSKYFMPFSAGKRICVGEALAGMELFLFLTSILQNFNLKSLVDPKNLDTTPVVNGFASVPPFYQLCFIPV
PostGolgi ctrl: yeast control strain growth, post-Golgi counter-screen | efflux-deficient yeast background strain, growth absorbance A615, 16 h | inhibition, % at 10 µM | 98,000 tested, 5% active
PostGolgi yeast: growth inhibition of a yeast mutant, post-Golgi transport screen. post-Golgi transport phenotypic cell assay. inhibition, % at 10 µM. 98,000 tested, 0.9% active;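 note: yeast cells grown in 1536-well plates; yeast grown about 18 h at 30C before absorbance read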
CYP2C9 inhib: inhibitors of human CYP2C9 | CYP2C9 Supersomes, luciferin-H conversion, luminescence | 96,000 tested, 20% active | P11712 | inhibition, % at 5 µM;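 active = blocking of liver enzyme CYP2C9 beyond about 50% at 5 µM, limit read from the data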
CYP2C19 inh: blocks human cytochrome P450 2C19; P33261; CYP2C19 Supersomes, luciferin-H EGE luminescence, 30 min; inhibition, % at 5 µM; 96,000 tested, 21% active; AID 778;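 active = CYP2C19 inhibition above a set limit at 5 µM in the primary screen, cut at about 50% in these data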;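 note: plate controls were negative control wells for no effect and 2.5 mM tranylcypromine positive control for full effect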
CYP2C19 act: cytochrome P450 2C19 (human) activation; P33261; recombinant CYP2C19, luciferin-H EGE luminescence; stronger effect = higher value; 0 = fully inhibited enzyme, 1 = untreated enzyme; activation factor at 5 µM; 96,000 tested, under 10 active; AID 1025;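 active = activation factor of at least 2 at 5 µM in the primary screen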;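 note: 0 = wells with 2.5 mM tranylcypromine and 1 = vehicle-only wells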
* hit, by the source's call. Most compounds without a hit are left out; they make up all but 32% or so of the library. Cut-off read from the data, not from the text of the source, unless noted: active = inhibition above about 30%; inactive = the rest.

For Cc1cccc(-n2c(SCCC(=O)O)nnc2-c2cccs2)c1C the results were CYP2C9 activ 1.2, PostGolgi ctrl -2, PostGolgi yeast 1, CYP2C9 inhib -19, CYP2C19 inh 6 and CYP2C19 act 0.9.
Screening CSCCC1NC2(C(=O)Nc3c(C)cc(Cl)cc32)[C@@H]2C(=O)N(C3CCCC3)C(=O)[C@H]12 (stereo partly drawn) returned CYP2C9 activ 0.4, PostGolgi ctrl 2, PostGolgi yeast -11, CYP2C9 inhib 60*, CYP2C19 inh 50 and CYP2C19 act 0.5.
`CCOC(=O)CC1(c2ccccc2)CCOC(C)(C)C1` (stereo not drawn) gave CYP2C9 activ 0.7, PostGolgi ctrl 2, PostGolgi yeast -10, CYP2C9 inhib 34, CYP2C19 inh 87* and CYP2C19 act 0.1.
Screening Cc1cc(NC(=O)CSc2ncnc3ccccc23)no1 returned CYP2C9 activ 0.8, PostGolgi ctrl 6, PostGolgi yeast -8, CYP2C9 inhib 22, CYP2C19 inh 22 and CYP2C19 act 0.8.
For CCc1nn(C)c(-c2n[nH]c(=S)n2N)c1Cl the results were CYP2C9 activ 1.1, PostGolgi ctrl 9, PostGolgi yeast -3, CYP2C9 inhib -7, CYP2C19 inh -10 and CYP2C19 act 1.1.
Screening Clc1cccc(N2CCN(CCNc3nc4ccccc4n4cnnc34)CC2)c1 returned CYP2C9 activ 0.8, PostGolgi ctrl 14, PostGolgi yeast 5, CYP2C9 inhib 17, CYP2C19 inh 3 and CYP2C19 act 1.
Screening CCOC(=O)Cn1c(C)nc2ccccc21 returned CYP2C9 activ 1.1, PostGolgi ctrl 17, PostGolgi yeast 3, CYP2C9 inhib -5, CYP2C19 inh 8 and CYP2C19 act 0.9.
For O=C(COC(=O)c1cccc(S(=O)(=O)N2CCOCC2)c1)Nc1nc(-c2ccccc2Cl)cs1 the results were CYP2C9 activ 0.3, PostGolgi ctrl -1, PostGolgi yeast 5, CYP2C9 inhib 74*, CYP2C19 inh 67* and CYP2C19 act 0.3.
For COc1cc(CNCCc2c[nH]c3ccccc23)ccc1OCc1ccc(F)cc1 the results were CYP2C9 activ 0.5, PostGolgi ctrl 41*, PostGolgi yeast -1, CYP2C9 inhib 47, CYP2C19 inh 63* and CYP2C19 act 0.4.
Screening CCCn1c(SCC(=O)N2CCN(c3ccccc3)CC2)nc2ccccc2c1=O returned CYP2C9 activ 0.1, PostGolgi ctrl 51*, PostGolgi yeast 1, CYP2C9 inhib 93*, CYP2C19 inh 97* and CYP2C19 act 0.
`CC1CCCCC1NC(=O)Cn1nnc(-c2ccc(Cl)cc2)n1` (stereo not drawn) gave CYP2C9 activ 1.1, PostGolgi ctrl -1, PostGolgi yeast 0, CYP2C9 inhib -8, CYP2C19 inh 71* and CYP2C19 act 0.3.
Screening CC(Sc1nnc(Cn2c(=O)sc3ccccc32)n1C)c1ccccc1 (stereo not drawn) returned PostGolgi ctrl 5 and PostGolgi yeast 4.
Screening CN(CC(=O)N1CC=C(c2ccccc2)CC1)S(=O)(=O)c1cnc[nH]1 returned CYP2C9 activ 0, PostGolgi ctrl 20, PostGolgi yeast -1, CYP2C9 inhib 99*, CYP2C19 inh 95* and CYP2C19 act 0.
Screening Cc1cccc(NC(=O)C2CCN(c3nc(C)cc(C)n3)CC2)c1 returned CYP2C9 activ 0.9, PostGolgi ctrl -2, PostGolgi yeast -7, CYP2C9 inhib 13, CYP2C19 inh 24 and CYP2C19 act 0.8.
`COCCCNC(=O)CN(c1cc(OC)ccc1OC)S(=O)(=O)c1ccccc1` gave CYP2C9 activ 0.4, PostGolgi ctrl 22, PostGolgi yeast 1, CYP2C9 inhib 59*, CYP2C19 inh 56* and CYP2C19 act 0.4.
Cc1cccc(CSC2=NCCN2C(=O)c2ccco2)c1 was read as CYP2C9 activ 1, PostGolgi ctrl 0, PostGolgi yeast -9, CYP2C9 inhib -2, CYP2C19 inh 42 and CYP2C19 act 0.6.
COc1cc2c(C(=O)NCCCOC(C)C)cn(CC(C)C)c(=O)c2cc1OC was read as CYP2C9 activ 0.9, PostGolgi ctrl 1, PostGolgi yeast -3, CYP2C9 inhib 6, CYP2C19 inh 4 and CYP2C19 act 1.
CC(C)[C@H](NC(=O)c1cccc(S(=O)(=O)N2CCCC2)c1)c1nc2ccccc2[nH]1 was read as CYP2C9 activ 1, PostGolgi ctrl -7, PostGolgi yeast -3, CYP2C9 inhib -3, CYP2C19 inh 18 and CYP2C19 act 0.8.
Screening Cc1cc(N(C)Cc2ccccc2)nc(-c2ccccc2)n1 returned CYP2C9 activ 0.2, PostGolgi ctrl 6, PostGolgi yeast -4, CYP2C9 inhib 80*, CYP2C19 inh 96* and CYP2C19 act 0.
Screening O=CNCCCc1nc2ccccc2n1Cc1cccc2ccccc12 returned CYP2C9 activ 0.1, PostGolgi ctrl 2, PostGolgi yeast 1, CYP2C9 inhib 91*, CYP2C19 inh 97* and CYP2C19 act 0.
COC(=O)Nc1ccc2c(c1)N(C(=O)CCN1CCOCC1)c1ccccc1S2 was read as CYP2C9 activ 0.9, PostGolgi ctrl 8, PostGolgi yeast 6, CYP2C9 inhib 12, CYP2C19 inh 50 and CYP2C19 act 0.5.
For CCOC(=O)c1nnc(-c2ccc(C)cc2)nc1Oc1ccccc1Cl the results were CYP2C9 activ 1.1, PostGolgi ctrl 47*, PostGolgi yeast -2, CYP2C9 inhib -13, CYP2C19 inh -14 and CYP2C19 act 1.1.
Screening CCN(CC)c1ccc(C(=O)n2cnc3ccccc32)cc1 returned CYP2C9 activ 0.3, PostGolgi ctrl 20, PostGolgi yeast 5, CYP2C9 inhib 75*, CYP2C19 inh 85* and CYP2C19 act 0.2.
Screening S=C(NCc1ccccc1)NCc1ccccc1 returned CYP2C9 activ 1.1, PostGolgi ctrl 5, PostGolgi yeast 1, CYP2C9 inhib -12, CYP2C19 inh 90* and CYP2C19 act 0.1.
`N#Cc1nc(-c2ccccc2)oc1N1CCCCC1` gave CYP2C9 activ 0.8, PostGolgi ctrl 7, PostGolgi yeast 11, CYP2C9 inhib 19, CYP2C19 inh 14 and CYP2C19 act 0.9.
`N#CCCCCn1c(-c2cncs2)nc2ccccc21` gave CYP2C9 activ 1.1, PostGolgi ctrl 3, PostGolgi yeast 11, CYP2C9 inhib -9, CYP2C19 inh 56* and CYP2C19 act 0.4.
Screening CCOC(=O)c1ccc(NCc2ccc(N(C)C)cc2)cc1 returned CYP2C9 activ 1, PostGolgi ctrl 17, PostGolgi yeast -6, CYP2C9 inhib 4, CYP2C19 inh 54* and CYP2C19 act 0.5.
`Cn1c(N)c(N2CCCCC2)c(=O)n(CC(=O)Nc2ccc(Cl)c(Cl)c2)c1=O` gave CYP2C9 activ 0, PostGolgi ctrl 1, PostGolgi yeast -6, CYP2C9 inhib 98*, CYP2C19 inh 94* and CYP2C19 act 0.1.
Screening Cc1cc(NC(=O)COC(=O)c2ccc(S(=O)(=O)N3CCCc4ccccc43)cc2)no1 returned CYP2C9 activ 0.3, PostGolgi ctrl -13, PostGolgi yeast 1, CYP2C9 inhib 66*, CYP2C19 inh 46 and CYP2C19 act 0.5.
For O=C(Nc1ccc2c(c1)OCO2)NC1CCN(Cc2ccccc2)CC1 the results were CYP2C9 activ 1.3, PostGolgi ctrl -2, PostGolgi yeast 17, CYP2C9 inhib -25, CYP2C19 inh -7 and CYP2C19 act 1.1.
